Drawing on PubChem BioAssay (Tox21), this text covers Potency for 35 molecules.

SMILES strings stand for the structures. Values joined by “and” are separate entries in the source; they are usually repeats but may differ in a detail not shown here. Equal entries are not always repeated. Inconclusive results are not listed. Entries that show only a call come without a potency. Active and inactive are the calls of the source. Calls come from the whole dose curve.

Chain of Muscarinic acetylcholine receptor M1 (Homo sapiens) (P11229 whole entry, looked up): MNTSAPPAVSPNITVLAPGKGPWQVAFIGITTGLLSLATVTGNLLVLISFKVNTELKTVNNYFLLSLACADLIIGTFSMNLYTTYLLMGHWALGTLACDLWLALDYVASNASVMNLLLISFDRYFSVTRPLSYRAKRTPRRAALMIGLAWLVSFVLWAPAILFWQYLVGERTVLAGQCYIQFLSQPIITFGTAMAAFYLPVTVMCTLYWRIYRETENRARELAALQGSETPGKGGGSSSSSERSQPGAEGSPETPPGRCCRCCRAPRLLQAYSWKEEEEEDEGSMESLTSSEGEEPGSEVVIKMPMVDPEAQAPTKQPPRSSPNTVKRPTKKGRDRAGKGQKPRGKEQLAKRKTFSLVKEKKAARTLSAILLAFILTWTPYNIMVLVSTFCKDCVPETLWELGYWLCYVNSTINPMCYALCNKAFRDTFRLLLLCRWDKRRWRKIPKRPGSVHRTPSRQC

One test deals with Muscarinic acetylcholine receptor M1 (Homo sapiens) (UniProt P11229). As to the kind of experiment: Cholinergic receptor muscarinic 1 (CHRM1) small molecule antagonists, cell-based qHTS assay (AID 1963588). Note: nearly all actives have a fitted effect of over 40% in size. As to conditions: CHRM1-CHO antagonist mode, calcium flux fluorescence; series mostly up to 61.5 µM. The essentials:
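Compounds were tested at 15 concentrations in three independent runs. Dye-loaded CHRM1-CHO cells were exposed 5 min at room temperature before stimulation by acetylcholine added at 50nM. Intracellular calcium was read kinetically on FDSS for 3 min.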
For the molecule `CCCOC(=O)NCCCN(C)C`, the Potency result was “inactive”.

`CC(O)COCC(C)O` (stereo unspecified): the Potency result was “inactive”.

Turning to `CCCCC/C=C\C/C=C\CCCCCCCC(=O)OC`, the Potency entry was “inactive”.

Take `Cc1ccc(N)c(S(=O)(=O)O)c1`: the Potency entry was “inactive”.

As to `NCCOCCO`, the Potency result was “inactive”.

As to `CC(=O)Oc1ccc(C)cc1`, the Potency result is “inactive”.

For `O=S1(=O)CCCO1`, the Potency entry was “inactive”.

As to `O=[N+]([O-])c1cccc(Cl)c1`, the Potency result was “inactive”.

As for `CCOCC(=O)O`, the Potency result is “inactive”.

Regarding `Clc1ccccn1`, the Potency result is “inactive”.

In the case of `Cc1cccc([N+](=O)[O-])c1C`, the Potency result was “inactive”.

For another test the target is unchanged. As to the kind of experiment: Cholinergic receptor muscarinic 1 (CHRM1) small molecule agonists, cell-based qHTS assay (AID 1963589). Note: nearly all actives have a fitted effect of over 35% in size. Note: potency is the fitted concentration of half-maximal effect. To be noted: CHRM1-CHO cells, agonist mode, calcium flux fluorescence; series mostly up to 76.8 µM. The essentials:
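Cells were plated and incubated 18 h at 37 C/5% CO2, loaded with calcium dye for 1 h at 37 C, then treated with compounds in DMSO. Fluorescence was recorded kinetically at 1 sec intervals.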
For the molecule `CCCCCCCCCCCC[N+](C)(C)C`, the Potency was 27.5 µM (active) and 245 nM (active).

Take `O=C1CCCCCCCCCCC1`: the Potency result is “inactive”.

Take `CC(=O)[C@H]1CC[C@H]2[C@@H]3CC=C4C[C@@H](O)CC[C@]4(C)[C@H]3CC[C@]12C`: the Potency result is “inactive”.

As to `O=C1O[C@H](CO)[C@@H](O)[C@H](O)[C@H]1O`, the Potency entry was “inactive”.

Consider `Brc1nc2ccccc2s1`, for which the Potency entry was “inactive”.

For `Oc1ccc2ccccc2c1N=Nc1ccccc1`, the Potency result was “inactive”.

Take `Nc1cc([N+](=O)[O-])ccc1C(=O)O`: the Potency entry is “inactive”.

On to `CCCCCCCCCCCCCC[N+](C)(C)Cc1ccccc1`, for which the Potency result was “inactive”.

As for `CCCCCCCCOc1ccc(C(=O)c2ccccc2)c(O)c1`, the Potency result is “inactive”.

Consider `Clc1ccc(Cl)c(Cl)c1Cl`, for which the Potency entry is “inactive”.

For `COc1ccc(C(Cl)=C(c2ccc(OC)cc2)c2ccc(OC)cc2)cc1`, the Potency entry is “inactive”.

`CN(C)CCCN`: the Potency entry is “inactive”.

For the molecule `C=C(C)C(=O)O[C@H]1C[C@@H]2CC[C@@]1(C)C2(C)C`, the Potency result was “inactive”.

Regarding `C=CCOC(=O)c1ccccc1C(=O)OCC=C`, the Potency entry is “inactive”.

For the molecule `COCCOC(=O)c1ccccc1C(=O)OCCOC`, the Potency entry is “inactive”.

On to `O=c1n(CC2CO2)c(=O)n(CC2CO2)c(=O)n1CC1CO1` (stereo unspecified), for which the Potency entry was “inactive”.

In the case of `O=C(/C=C/C=C/c1ccc2c(c1)OCO2)N1CCCCC1`, the Potency result is “inactive”.

On to `Cc1cc(Cc2ccc(N)c(C)c2)ccc1N`, for which the Potency result was “inactive”.

Regarding `CCC[C@H](N[C@@H](C)C(=O)N1[C@H](C(=O)O)C[C@@H]2CCCC[C@@H]21)C(=O)OCC`, the Potency result was “inactive”.

With `c1ccc2c(c1)Cc1ccccc1-2`, the Potency entry is “inactive”.

As to `CCCCOC(=O)CC(CC(=O)OCCCC)(OC(C)=O)C(=O)OCCCC`, the Potency result is “inactive”.

`C=CC[N+](C)(C)CC=C`: the Potency entry is “inactive”.

Turning to `CC(O)COCC(C)O` (stereo unspecified), the Potency result was “inactive”.

Turning to `Nc1ncnc2nc[nH]c12`, the Potency entry is “inactive”.

Take `Cc1ccc(N)c(S(=O)(=O)O)c1`: the Potency entry was “inactive”.

With `NCCOCCO`, the Potency entry was “inactive”.

As for `O=S1(=O)CCCO1`, the Potency entry is “inactive”.

With `C=C(C)C(=O)OCC(CC)(COC(=O)C(=C)C)COC(=O)C(=C)C`, the Potency result was “inactive”.

`O=[N+]([O-])c1cccc(Cl)c1`: the Potency entry was “inactive”.

For the molecule `Cc1cccc([N+](=O)[O-])c1C`, the Potency result is “inactive”.
